From ChEMBL document CHEMBL4513216, “Probing the Open Global Health Chemical Diversity Library for Multistage-Active Starting Points for Next-Generation Antimalarials” (ACS Infect Dis, 2020) come the findings set out here.

About 8,600 (12%) of roughly 69,000 compounds showed an effect of 50% or more. The sample as a whole holds a higher share of strong results than the screen did.

The subject of this assay is Plasmodium berghei. Put plainly: Screen against P. berghei liver stage (PbLuc), transformed with Luciferase, at 10uM. The class given is functional, HepG2. The note with it: tested at 10 uM.
Consider `Cc1nc[nH]c1C(=O)N1CCCC2(C1)C(=O)N(C)c1ccccc12` (stereo unspecified), for which the INHIBITION was determined as 9.57%.

On to `CCN(Cc1nc(C)no1)C(=O)C1CC(=O)N(Cc2cccnc2)C1` (stereo unspecified), for which the INHIBITION is 15.6%. To `CCN1CC2(CC1=O)CN(C(C)=O)CCN(S(C)(=O)=O)C2` (stereo unspecified) belongs 26%; to `Cc1cnc2c(c1NCc1ccc(F)cc1)c(=O)n(C)c(=O)n2C`, 51.2%. To `CCn1cc(S(=O)(=O)Nc2nc3c(s2)CC(C)CC3)cn1` (stereo unspecified) belongs 11.7%. `OC1(CN2CCCC2)COCCN(c2nnc(-c3ccccc3)s2)C1` (stereo unspecified): the INHIBITION is reported as 26.6%. Take `CS(=O)(=O)NC[C@H]1Cn2c(-c3ccc(F)cc3)cnc2CO1`: the INHIBITION was 51.7%. For the compound `O=C1COC2(CCN(Cc3cccnc3)CC2)CN1c1ccccc1`, the INHIBITION was 48.4%. Consider `CCc1noc(C(C)N2CCc3c(ncn3C3CC3)C2)n1` (stereo unspecified), for which the INHIBITION was -1.04%. As for `O=C(Cn1ccc2ccc(Cl)cc21)NCc1ccc(C(=O)O)cc1`, the INHIBITION was -6.42%. Under `Cn1c2ncccc2c(=O)n1CC(=O)Nc1ccc(F)c(F)c1` stands 41.8%; under `Cc1cccc(C2CCCN2Cc2nc(N)nc(N(C)C)n2)c1C` (stereo unspecified), 35.2%; under `Cc1cccc(CNC2CC3(CCN(CCO)CC3)c3ccccc32)n1` (stereo unspecified), 52.1%.

On to `O=C(CCc1nccs1)N1CCN(c2ccccn2)CC1`, for which the INHIBITION was 51.1%. In the case of `Cc1nccc(-c2cccc(NCC(=O)N3CCOC(C)C3)c2)n1` (stereo unspecified), the INHIBITION is given as 15.5%.

On to `CC(C)Cc1cc(C(=O)NCc2nnc[nH]2)[nH]n1`, for which the INHIBITION stood at -21.3%. For `CC1CCN(CC(=O)NC2CCN(C(C)c3ccccc3)CC2)CC1` (stereo unspecified), the INHIBITION stood at -1.845%. As to `Cc1ccc(N2CC[C@@H]3O[C@@H](COCc4cccnc4)CC[C@@H]32)nn1`, the INHIBITION is 4.02%. `CN1CCC(NC(=O)c2cc(F)cc(Cl)c2O)C1=O` (stereo unspecified): the INHIBITION stood at 26.5%. For the compound `Cc1cnc2n(c1=O)C(CC(=O)NCc1ccccc1Cl)CS2` (stereo unspecified), the INHIBITION was 6.67%. Turning to `CS(=O)(=O)N1CC[C@@H]2[C@@H](CCC(=O)N2CCC2=CCCCC2)C1`, the INHIBITION came out at 19.4%. For the compound `O=C(Nc1ccccn1)N(CCO)Cc1ccccc1Br`, the INHIBITION worked out at 10.2%. To `CCc1nc(NCc2ccccn2)c2c(n1)c(C)nn2C` belongs 42.1%; to `O=C(NCC1CCS(=O)(=O)C1)N(Cc1ccccn1)C1CC1` (stereo unspecified), 4.1%.

As to `CN(Cc1nc(-c2ccccc2)no1)Cc1cnc(N2CCOCC2)s1`, the INHIBITION is on record as 25.8%. As to `Cc1nc2ccc(C(=O)N3C[C@@H](O)[C@H](N4CCN(C)CC4)C3)cc2[nH]1`, the INHIBITION is on record as 46%. On to `COc1ccc(C[C@H]2CN(C(=O)c3ccn(C)n3)CC[C@H]2OC)cc1`, for which the INHIBITION came out at -7.28%. For the compound `Cc1nc(CN(C)C)cc(N2CCCC(COc3ccc(F)cc3)C2)n1` (stereo unspecified), the INHIBITION is listed as 79.5%. To `CC(=O)N1CCCC2(C1)CN(C(=O)Cc1ccccc1)CCO2` (stereo unspecified) belongs 41.6%; to `Nc1cccnc1N1CCC(c2ccccc2)CC1`, 6.29%. Under `CCc1cc(CNC(=O)N(C2CC2)C(C)c2ccco2)[nH]n1` (stereo unspecified) stands 55.9%.
